The results in this text go back to PubChem BioAssay (Tox21).

Test [1] is described as follows: qHTS assay for small molecule agonists of the p53 signaling pathway (AID 651631; calls by dose curve; also: nearly all actives have a fitted effect of over 15% in size). In a few lines: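 HCT-116 cells carrying a stable p53 response element–beta-lactamase reporter were plated, rested 5 h at 37 °C, then exposed to compound in DMSO for 16 h at 37 °C; reporter activity was read as FRET substrate fluorescence after 2 h at room temperature.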
Test [2] can be described thus: qHTS assay for small molecules that induce genotoxicity in human embryonic kidney cells expressing luciferase-tagged ATAD5 (AID 651632). Also: nearly all actives have a fitted effect of over 15% in size. The method in brief: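 HEK293T cells carrying a luciferase reporter tagged to ATAD5 were exposed to compound or DMSO vehicle for 16 hr at 37C, 5% CO2. Amplite was added, and after 30 min at room temperature luciferase activity was read as a marker of ATAD5 induction.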

Test [3] in a line: qHTS assay for small molecule disruptors of the mitochondrial membrane potential - cell viability (AID 720634; calls by dose curve;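 also: human HepG2 liver cancer cells; series mostly up to about 83 µM; nearly all actives have a fitted effect of over 20% in size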). The method in brief: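 HepG2 cells seeded overnight at 37 C, then exposed to compound or DMSO for 1 hr at 37 C, 5% CO2. m-MPI dye added, then CellTiter-Glo for 30 min at room temperature; viability read as ATP luminescence.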
Test [4] can be described thus: qHTS assay for small molecule disruptors of the mitochondrial membrane potential (AID 720635). Also: potency is read from the fitted curve at half-maximal effect. In a few lines:
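HepG2 cells exposed to compound 1 hr at 37C, then Mito-MPS dye 30 min. Ratio read of aggregate (540/590 nm) versus monomer (490/535 nm) fluorescence.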

Test [5] in a line: qHTS assay to test for compound auto fluorescence at 590 nm (red) in HepG2 cells (AID 720674). The method in brief:
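HepG2 cells, 2,000 per well in MEM with 10% FBS, attached overnight at 37 C, then got 23 nL compound or DMSO. After 1 hr at 37 C, 5% CO2, red fluorescence was read at 540/590 nm against Rose Bengal sodium as reference.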

A short description of test [6]: qHTS assay to test for compound auto fluorescence at 535 nm (green) in HepG2 cells (AID 720675).
The nature of test [7]: qHTS assay to test for compound auto fluorescence at 460 nm (blue) in HEK293 cells (AID 720678). In a few lines:
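Intrinsic compound fluorescence is recorded in live HEK293 cultures after overnight incubation at 37C, 5% CO2, using excitation 405 nm and emission 460 nm. Values are referenced to triamterene.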

Test [8] in a line: qHTS assay to test for compound auto fluorescence at 590 nm (red) in HEK293 cells (AID 720679). In a few lines: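 Red autofluorescence, HEK293 cells: 2,000 cells/well; attach 4-5 hr 37C; add 23 nL cpd or DMSO; incubate o/n 37C 5% CO2; read Ex540/Em590; Rose Bengal sodium reference.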
Test [9] can be described thus: qHTS assay to test for compound auto fluorescence at 535 nm (green) in HEK293 cells (AID 720680).
Test [10] can be described thus: qHTS assay to test for compound auto fluorescence at 460 nm (blue) in HEK293 cell free culture (AID 720681). The method in brief: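 Compounds were added to cell-free DMEM with 10% FBS and fluorescence read directly. The blue channel used 405 nm excitation and 460 nm emission, with triamterene as the reference fluorophore.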
Test [11] can be described thus: qHTS assay to test for compound auto fluorescence at 535 nm (green) in HEK293 cell free culture (AID 720682). The method in brief: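 Read-out: 485/535 nm fluorescence intensity, calibrated against fluorescein. Medium only (DMEM + 10% FBS, no cells); test compound or DMSO vehicle added by pintool before plate reading.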
The nature of test [12]: qHTS assay to test for compound auto fluorescence at 590 nm (red) in HEK293 cell free culture (AID 720683). In a few lines:
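Cell-free wells of DMEM with 10% FBS received compound, and intrinsic fluorescence was read at excitation/emission 540/590 nm. Values expressed as equivalence to Rose Bengal sodium.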

Test [13] is described as follows: qHTS assay to test for compound auto fluorescence at 590 nm (red) in HepG2 cell free culture (AID 720684). The method in brief: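 Compound was pinned into wells holding MEM with 10% FBS and no cells, and red fluorescence was read at Ex/Em 540/590 nm. Signal is expressed as auto fluorescence equivalency relative to Rose Bengal sodium.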
Test [14] is described as follows: qHTS assay to test for compound auto fluorescence at 460 nm (blue) in HepG2 cell free culture (AID 720685). In a few lines:
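Compound (23 nL) or DMSO pinned into cell-free MEM with 10% FBS; blue fluorescence read at 405/460 nm excitation/emission, expressed as auto-fluorescence equivalency to triamterene.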

Test [15] in a line: qHTS assay to test for compound auto fluorescence at 535 nm (green) in HepG2 cell free culture (AID 720686).
Test [16] is described as follows: qHTS assay to test for compound auto fluorescence at 460 nm (blue) in HepG2 cells (AID 720687). The method in brief: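 HepG2 cells in MEM with 10% FBS, attached overnight at 37 C, were exposed to compound or DMSO for 1 hr at 37 C, 5% CO2. Blue fluorescence was read at 405/460 nm, with triamterene as reference fluorophore.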
Test [17] has as its target Glucocorticoid receptor (Homo sapiens) (UniProt P04150). Put plainly: qHTS assay to identify small molecule agonists of the glucocorticoid receptor (GR) signaling pathway (AID 720691; active = well fitted activation curve with a large enough effect in the signal ratio in the repeat runs, not every such curve was filed as active; the % refers to the signal ratio). In a few lines: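 GR-bla HeLa cells (beta-lactamase reporter under glucocorticoid response element) were plated 4 h at 37 C/5% CO2, given compounds in DMSO, and incubated 18 h at 37 C. LiveBLAzer B/G FRET substrate was added for 2 h at room temperature, then fluorescence intensity read.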

Test [18] shares this target. Put plainly: qHTS assay to identify small molecule antagonists of the glucocorticoid receptor (GR) signaling pathway (AID 720692; active = well fitted inhibition curve with a large enough effect in the signal ratio in the repeat runs, not every such curve was filed as active; the % refers to the signal ratio). In a few lines:
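GR-bla HeLa cells (beta-lactamase reporter under glucocorticoid response element) were pre-plated 4 h at 37 C, treated with compounds plus 5 nM dexamethasone (final) for 18 h, then read by LiveBLAzer B/G FRET fluorescence after 2 h.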

A short description of test [19]: qHTS assay for small molecules that induce genotoxicity in human embryonic kidney cells expressing luciferase-tagged ATAD5 - cell viability (AID 651634; calls by dose curve; also: nearly all actives have a fitted effect of over 25% in size). In a few lines:
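HEK293T cells expressing luciferase-tagged ATAD5 were exposed to compound or DMSO for 15.5 hr at 37C, 5% CO2. Viability was then read as live-cell protease activity by CellTiter-Fluor fluorescence after 30 min at 37C.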

A short description of test [20]: qHTS assay for small molecule agonists of the p53 signaling pathway - cell viability (AID 651633; calls by dose curve; also: series mostly up to about 83 µM; nearly all actives have a fitted effect of over 30% in size). The method in brief: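 p53RE-bla cells were treated with compound for 16 hours at 37 C. Cytotoxicity was then measured as CellTiter-Glo luminescence after 30 min at room temperature.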

A number with no mark means an inactive call. Results filed as inconclusive are left out. Calls of active or inactive are those of the source. Unless noted, calls follow the shape of the dose curve; as a rule, active = well fitted curve in the direction sought with a large enough effect in the repeat runs; inconclusive = weak or mixed curves; inactive = no such curve, though single readings can be large; an effect the other way counts as inactive or inconclusive.
% is scaled to controls: 0 for no effect and ±100 for the full control effect.

Sequence of Glucocorticoid receptor (Homo sapiens) (P04150 whole entry, looked up): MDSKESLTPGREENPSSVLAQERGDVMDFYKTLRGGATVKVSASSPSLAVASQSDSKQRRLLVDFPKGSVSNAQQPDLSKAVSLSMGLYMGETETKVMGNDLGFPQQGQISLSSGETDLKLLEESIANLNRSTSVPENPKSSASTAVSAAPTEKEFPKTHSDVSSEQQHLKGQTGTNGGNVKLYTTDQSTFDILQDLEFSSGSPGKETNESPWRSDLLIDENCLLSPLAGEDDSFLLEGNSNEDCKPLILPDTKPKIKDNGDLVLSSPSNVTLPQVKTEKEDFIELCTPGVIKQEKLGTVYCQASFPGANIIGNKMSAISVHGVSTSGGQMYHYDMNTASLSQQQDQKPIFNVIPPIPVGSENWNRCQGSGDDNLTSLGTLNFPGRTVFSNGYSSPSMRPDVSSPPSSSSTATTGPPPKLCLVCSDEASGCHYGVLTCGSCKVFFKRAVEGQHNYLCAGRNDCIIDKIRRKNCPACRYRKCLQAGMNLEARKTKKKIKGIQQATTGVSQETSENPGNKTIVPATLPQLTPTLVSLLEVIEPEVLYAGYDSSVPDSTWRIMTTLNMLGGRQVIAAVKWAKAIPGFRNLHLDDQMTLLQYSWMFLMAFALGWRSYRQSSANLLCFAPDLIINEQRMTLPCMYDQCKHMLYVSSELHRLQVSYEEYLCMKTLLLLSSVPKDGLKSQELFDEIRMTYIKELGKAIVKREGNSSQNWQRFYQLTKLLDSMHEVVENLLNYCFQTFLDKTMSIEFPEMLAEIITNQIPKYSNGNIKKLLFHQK

On to `O=C1OC[C@H](Cc2cccc(O)c2)[C@H]1Cc1cccc(O)c1`, for which the Potency entry in [1], in test [2], in test [7], in test [10], in [14] and in [16] was “inactive” in each case. Also, the Potency result in test [17] and in test [18] was “inactive” each time. In addition, the call in test [3], in test [5], in test [6], in test [8], in test [9] and in [11] was inactive. Further, the compound was called inactive in [12], in test [13] and in test [15]. Also, in test [4], the Potency is 8.24 µM (active).
For `CC(C)CC(O)CC(C)C`, the Potency result in [1], in [2], in test [19], in test [7], in [10] and in test [14] was “inactive” throughout. The Potency result in test [16], in test [17] and in test [18] was “inactive” each time. Further, the compound was called inactive in [3], in test [5], in test [6], in test [8], in [9] and in test [11]. For the same compound, the compound was called inactive in test [12] and in test [15].
As to `CC1CCCO1` (stereo unspecified), the Potency result in test [1], in [20], in [7], in test [14] and in test [16] was “inactive” throughout. Further, the compound was called inactive in [3], in test [5], in [8], in test [9], in test [11] and in test [12]. Moreover, the result in test [13] and in [15] was inactive.
Turning to `CC[C@@H](CO)NCCN[C@@H](CC)CO`, the Potency result in test [1], in [20], in [19] and in test [4] was “inactive” in each case. Moreover, the outcome in test [3] was inactive. For the same compound, the fluorescence, relative to Rose Bengal in [5] is -0.504% [at 18.6 µM]. Further, the values for the fluorescence, % of fluorescein control in test [6] and in test [15] were 0.0308% [at 18.6 µM] and 0.0013% [at 18.6 µM], respectively. The fluorescence, % of triamterene in test [7] is 0.0077% [at 18.6 µM]. Further, the fluorescence, % of fluorescent control in [8] was -0.143% [at 18.6 µM]; in test [10], 0.0181% [at 18.6 µM]; in test [12] it was 0.0179% [at 18.6 µM]; in test [14], 0.0488% [at 18.6 µM]; in test [16], -0.0204% [at 18.6 µM]. Besides, in [9], the fluorescence, % of fluorescein was -0.0101% [at 18.6 µM]. For the same compound, the activity change in [11] was 0.014% [at 18.6 µM]. In addition, in [13], the fluorescence, % of Rose Bengal is 0.0051% [at 18.6 µM].
As for `CC(=O)NCCO`, the Potency entry in [1], in [2], in test [4], in test [7], in test [10] and in test [14] was “inactive” throughout. In addition, the Potency entry in test [16], in [17] and in [18] was “inactive” throughout. Moreover, the call in [3], in [5], in [6], in test [8], in [9] and in [11] was inactive. Further, the outcome in test [12], in [13] and in [15] was inactive.
`CCCCCCCCCCCCCOC(=O)CCSCCC(=O)OCCCCCCCCCCCCC`: the Potency result in [2], in [20] and in test [19] was “inactive” in each case. Further, the compound was classed as inactive in [3]. Moreover, the fluorescence, relative to Rose Bengal in test [5] was 0.06% [at 18.6 µM]. Moreover, the fluorescence, % of fluorescein control in test [6] is -0.0137% [at 18.6 µM]; in test [15], -0.0124% [at 18.6 µM]. For the same compound, in [7], the fluorescence, % of triamterene was 0.0236% [at 18.6 µM]. The fluorescence, % of fluorescent control was 0.358% [at 18.6 µM] in [8]; -0.0348% [at 18.6 µM] in test [10]; 0.0989% [at 18.6 µM] in test [12]; -0.0714% [at 18.6 µM] in test [14]; -0.106% [at 18.6 µM] in test [16]. For the same compound, the fluorescence, % of fluorescein in [9] was -0.0169% [at 18.6 µM]. Moreover, in test [11], the activity change is 0.0335% [at 18.6 µM].
Turning to `CC(=O)OCCC(C)CC(C)(C)C` (stereo unspecified), the Potency result in [2], in [20], in test [4], in test [7], in test [10] and in [14] was “inactive” in each case. For the same compound, the Potency result in test [16] and in [17] was “inactive” each time. The compound was called inactive in [3], in test [5], in test [8], in test [9], in test [11] and in test [12]. For the same compound, the result in [15] was inactive.
As to `CC[C@H]1OC(=O)[C@H](C)[C@@H](O[C@H]2C[C@@](C)(OC)[C@@H](O)[C@H](C)O2)[C@H](C)[C@@H](O[C@@H]2O[C@H](C)C[C@H](N(C)C)[C@H]2O)[C@](C)(O)C[C@@H](C)/C(=N\OCOCCOC)[C@H](C)[C@@H](O)[C@]1(C)O`, the Potency entry in [2], in test [20], in test [19], in test [4], in test [7] and in test [14] was “inactive” throughout. Moreover, the Potency entry in test [16], in [17] and in [18] was “inactive” in each case. Besides, the compound was called inactive in test [3], in [5], in test [6], in [8], in [9] and in [11]. The result in test [12], in test [13] and in [15] was inactive.
